Compound activity from PubChem BioAssay.
In the library only some 19% were active in any assay of this set; here they are far more common.
TDP1 cell CPT – DT40-hTDP1 cell growth loss with CPT. chicken DT40 Tdp1-/-;hTDP1 cells + 20 nM CPT, ATP luminescence, 48 h. Potency, µM (titrated, usually from 46.2 µM), inactives show top-dose activity change, negative = growth inhibition, hits mostly inhibitors. hit rate 12% among 420,000; further: potency means the concentration at half of the fitted maximal effect; nearly all actives have a fitted effect of over 55% in size
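Chicken DT40 Tdp1-/- cells stably complemented with human TDP1 were seeded at 400 cells/well in medium containing 20 nM camptothecin, exposed to pin-transferred compounds, and grown at 37 °C for at least 48 hr. Viability was read as ATP luminescence.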
HT1080 IDH1KD tx – kills HT-1080 cells with IDH1 knockdown | Potency, µM (top dose mostly 46.1 µM), for the others: at the highest dose activity, negative = toxicity, usual class: cytotoxic | HT-1080 IDH1 knockdown viability, ATP luminescence, 48 h | hit rate 2% among 360,000;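 further: potency means the concentration at half of the fitted maximal effect; 0% = DMSO wells and -100% = cell-free medium wells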
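HT-1080-IDH1KD cells (IDH1 knocked down), 750/well in RPMI with 5% FBS, treated with compound 48 h at 37 degrees C. Viability by CellTiter-Glo luminescence, normalised to DMSO and no-cell wells; concentration-response curves classed.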
ELG1 DNA repair – inhibitors of ELG1-dependent DNA repair in HEK293T cells | HEK293T ELG1-luciferase reporter, luminescence, 16 h; DNA damage induced by 5-fluorouridine | Potency, µM (series often up to 46.1 µM), for the others: at the top dose activity change, negative = inhibition, most hits filed as inhibitors | hit rate 2.3% among 330,000; further: potency means the concentration at half of the fitted maximal effect; nearly all actives have a fitted effect of over 55% in size
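Reporter activity after DNA damage by 5-fluorouridine is monitored. Compound-treated cells incubate 16 hr at 37 °C, then ONE-Glo is added for 30 min before luminescence reading.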
IL-1B inflam inh – inhibitors of inflammasome signaling (IL-1 beta secretion) | activity change, % at 57.5 µM | THP-1 LPS/ATP IL-1B secretion, AlphaLISA, 16 h; stronger effect = lower value | hit rate 4.7% among 360,000 | AID 743279; in the data active means activity change below about -50%; inconclusive means mostly about -30% to -49%
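Secreted IL-1B measured by AlphaLISA bead assay after 16 h compound exposure of THP-1 cells; compounds (final up to 57.5 uM) added 1 h before LPS (250 ng/mL) and ATP (1.25 mM) stimulation; lower signal means less secretion.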
HT1080-NT tox – kills 2HG-producing HT-1080-NT fibrosarcoma cells; HT-1080-NT fibrosarcoma viability, CellTiter-Glo ATP luminescence, 48 h; hit rate 1.6% among 360,000; AID 686970; Potency, µM (highest dose often 46.1 µM), inactives show at the highest dose activity, negative = less viability, most hits filed as cytotoxic;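 further: NT is the 2HG producing partner of a matched IDH1 knockdown line; potency means the concentration at half of the fitted maximal effect; 0% = DMSO-treated cells and -100% = media-only wells without cells; nearly all actives have a fitted effect of over 55% in size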
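HT-1080-NT; 750 cells/well; 5% FBS RPMI; 48 h compound, 37 degrees C; CellTiter-Glo luminescence; curve fitting and curve-class assignment.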
DT40 TDP1 no CPT – qHTS for Inhibitors of human tyrosyl-DNA phosphodiesterase 1 (TDP1): qHTS in cells in absence of CPT; DT40 Tdp1-/- hTDP1 cells, no CPT, ATP luminescence, 48 h; hit rate 15% among 420,000; Potency, µM (highest dose often 46.2 µM), without a hit: at the highest dose activity change, negative = growth inhibition, actives largely listed as inhibitors; further: potency means the concentration at half of the fitted maximal effect; nearly all actives have a fitted effect of over 55% in size
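A cellular qHTS used chicken DT40 cells lacking endogenous Tdp1 but carrying stably transfected human TDP1. Compounds were applied without camptothecin, and cell growth kinetics were judged by ATP-dependent luminescence after ≥48 hr.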
* marks the source's active call; other numbers are inactive results; ? = inconclusive; nt = not tested or not shown; [ ] = remark or other dose. Unless noted, the call rests on the fitted dose curve; in most records, active means well fitted curve in the direction sought with a large enough effect; inconclusive means small, poorly fitted or top-dose-only effect, or another doubt; inactive means no such curve, though single readings can be large; an effect the other way counts as inactive or inconclusive. Unless noted, on the % scale 0 is the no-effect control and ±100 the full control effect.

SMILES	TDP1 cell CPT	HT1080 IDH1KD tx	ELG1 DNA repair	IL-1B inflam inh	HT1080-NT tox	DT40 TDP1 no CPT
COc1ccccc1NC(=S)N1CC(C)(C)C1=O	-3%	11%	2%	13	1%	1%
C=CCOc1ccc(CN(C)C(=O)CNC(=O)c2ccc(-c3ccccc3)cc2)cc1	?	?	23µM*	-8	-26%	21µM*
Cc1ccc(C2C(=O)N(C3CCCCCC3)CC(=O)N2C(C)C)cc1 (stereo not given)	?	nt	nt	nt	nt	26µM*
COc1ccc(CCNc2nc(-c3ccc(NC(C)=O)cc3)cs2)cc1OC	?	-21%	?	-17	-13%	?
Cc1nc2ccccc2n1CC(=O)c1ccc(O)c(O)c1	-14%	5%	19%	35	-2%	-14%
Cc1ccc2nc(N(CCCN(C)C)C(=O)c3sc4ccccc4c3Cl)sc2c1	16µM*	-23%	?	-91*	?	26µM*
O=C(OCC(=O)N1CCC(Cc2ccccc2)CC1)c1ccc(O)cc1	?	-21%	nt	-15	-10%	?
Cc1cccc(Nc2nc(N)c([N+](=O)[O-])c(N3CCCC(C)C3)n2)c1 (stereo not given)	13µM*	?	26µM*	-103*	?	10µM*
O=S(=O)(NCC(c1ccco1)N1CCN(c2ccccc2F)CC1)c1ccc2c(c1)OCCO2 (stereo not given)	?	-8%	16µM*	-17	1%	?
FC(F)(F)Oc1ccccc1C(c1nnnn1-c1ccc2c(c1)OCCO2)N1CCN(C/C=C/c2ccccc2)CC1 (stereo not given)	?	-21%	nt	-7	-25%	15µM*
Cc1csc(NC(=O)Nc2cccc(Cl)c2)n1	?	-10%	?	5	-2%	23µM*
COC(=O)c1ccc(-c2cccc3c2OC(CNC(=O)c2ccc4c(c2)OCCO4)C3)nc1 (stereo not given)	-22%	nt	nt	nt	nt	-8%
Cc1ccc2oc(-c3ccc(Cl)c(NC(=O)c4cc5ccccc5o4)c3)nc2c1	8%	nt	nt	nt	nt	-15%
Fc1ccccc1Nc1c2c(nc3ccccc13)CCC2	?	nt	nt	nt	nt	21µM*
COc1cccc(C(=O)C2CCCN(C(=O)CCc3scnc3C)C2)c1 (stereo not given)	5%	-1%	-9%	40	0%	-26%
O=S(=O)(NC1CCCCC1)c1cccc(-c2nnc(-c3ccccc3)o2)c1	?	-19%	?	?	0%	15µM*
COc1ccc(/C=N/NC(=O)c2cccnc2)c2ccccc12	1%	-2%	-12%	71	3%	-26%
O=c1c(-c2ccccc2)nnc2sc(COc3ccc(Br)cc3)nn12	-6%	4%	16%	-22	18%	-14%
COC(=O)c1cccc(C(=O)NCc2nc(-c3cccc(NC(=O)c4ccoc4C)c3)oc2C)c1	-6%[9.04 µM]	nt	nt	nt	nt	21µM*
COc1ccc(C2C(C#N)=C(N)Oc3c2ccc2cccnc32)cc1OC (stereo not given)	3.3µM*	0.65µM*	2%	-10	?	2.6µM*
O=C(Cc1ccsc1-c1ccccc1)NO	26µM*	?	-11%	-28	?	21µM*
CCC(C)NC(=O)Nc1ccc(Br)cc1 (stereo not given)	?	3%	5%	-3	-2%	?
COc1ccc(/C=C/C(=O)OCC(=O)c2cc(C)ccc2C)cc1	-22%	8%	nt	-7	15%	-17%
COCCCNC(=O)CSc1nc2c(sc3ccccc32)c(=O)n1CCc1ccc(OC)c(OC)c1	?	nt	nt	nt	nt	5.2µM*
C=CC[C@@H](CC(=O)OC(C)(C)C)C(=O)OC[C@@H]1CCCN1C(=O)[C@@H](CC=C)CC(=O)N(CCO)Cc1ccccc1	?	?	?	-55*	-4%	?
SMILES	TDP1 cell CPT	HT1080 IDH1KD tx	ELG1 DNA repair	IL-1B inflam inh	HT1080-NT tox	DT40 TDP1 no CPT
CC(=O)Nc1ccc(-c2ccnc3c2CC(C)(C(=O)NCCC(F)(F)F)O3)cc1 (stereo not given)	?	-28%	nt	14	-16%	?
Cc1ccc2cc(CN(C(=O)c3ccco3)c3cccc(C)c3C)c(=O)[nH]c2c1	-28%	14%	-3%	-17	7%	?
CCCCN(CC)S(=O)(=O)c1ccccc1	?	-1%	6%	-16	-1%	?
COc1cccc(OC)c1C(=O)NC(=S)Nc1ccc2oc(-c3ccncc3)nc2c1	26µM*	2%	0%	21	19%	23µM*
Cc1cc(C)cc(NC(=O)c2cccc(N3C(=O)C4C5C=CC(C5)C4C3=O)c2)c1 (stereo not given)	-13%	-4%	2%	-11	4%	4%
O=C(COC(=O)C1CCC1)NC(=O)c1ccccc1	15%	3%	3%	12	9%	16%
CCCS(=O)(=O)NC(=O)C1(C)CCN(C(=O)c2ccccc2OC(C)=O)C1 (stereo not given)	5%	3%	nt	-13	19%	-16%
CN1CCc2nc3sc(C(=O)Nc4cccc(C#N)c4)c(N)c3cc2C1	21µM*	nt	nt	nt	nt	8.2µM*
Cc1ccc(-c2nc3c(C)cc(Br)cn3c2Cc2ccsc2)cc1	18µM*	16µM*	nt	46	?	?
CC(=O)Nc1ccc(N=Nc2ccc(O)cc2)cc1	15µM*	-1%	?	?	?	?
COc1cccc(N2CCN(C(=O)c3ccc(CS(=O)Cc4ccc(Cl)cc4)o3)CC2)c1 (stereo not given)	?	-3%	21µM*	-24	-9%	18µM*
Cc1ccc(S(=O)(=O)NC(=O)C2(C)CCN2C(=O)Cc2cccs2)cc1 (stereo not given)	0%	13%	nt	-1	-3%	4%
COC(=O)Cc1ccc(NC(=S)NCc2ccccc2Cl)cc1	?	0%	13%	15	?	-37%
COc1ccc(N2CCN(C(=O)c3cc(S(=O)(=O)N4CCC(C)CC4)cn3C)CC2)cc1	23µM*	nt	nt	nt	nt	21µM*
CC1=CSC2=NC(=O)/C(=C\c3cccn3-c3ccccc3)C(=N)N12	?	17%	?	-2	0%	?
Cc1ccc(SC[C@H](c2ccccc2)N2CCN(CCc3ccccc3)CCC2=O)cc1	?	-4%	23%	18	0%	21µM*
Cc1ccc(S(=O)(=O)NCc2ccc(C(=O)NC3CCCCC3)cc2)cc1	?	-10%	-6%	9	-2%	-13%
